What all share (assay): NCI-60 one-dose screen, 48 h (100 = growth as untreated, 0 = no growth, -100 = all killed)
What all share (conditions): 10 µM

Test [1] concerns T-47D breast.
The test system of test [2] is BT-549 breast.
The subject of test [3] is MDA-MB-435 melanoma.
Test [4] relates to SW-620 colon.
Test [5] deals with MCF7 breast.
The subject of test [6] is HCT-116 colon.
The subject of test [7] is HCC-2998 colon.
For test [8], the system named is KM12 colon.

This passage reports growth results from PubChem BioAssay (NCI).

This is part of a sample that, as a whole, favours compounds with a hit. Of some 83,000 tested, about 20% had one in any assay.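 In brief: 96-well plates, 48 h treatment, single concentration, percent growth endpoint.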 Values without a mark were called inactive. Calls of active or inactive are those of the source. How the source made its calls: active means growth percent below 10; inactive means the rest.

Turning to `Nc1nc(N)c(N)c(Nc2ccc(CCO)cc2)n1`, the growth was 102% in test [1]; 99.9% in test [2]; 104% in test [3]; 94% in test [4]; 105% in test [5]; 104% in test [6]. For the same molecule, the growth in test [7] is 106%; in test [8] it was 101%.

With `COc1cc2c(Nc3ccc(-c4ccc(N)cc4)cc3)ncnc2c(OC)c1OC`, the growth was 83% in test [1]; 85.5% in test [2]; 7.13% (active) in test [3]; 14.4% in test [4]; 36.1% in test [5]; 58.3% in test [6]. For the same molecule, the growth is 4.99% (active) in test [7] and 3.42% (active) in test [8].

On to `CCOC(=O)c1cc(C(=O)c2cc(OC)c(OC)c(OC)c2)n2nc(C)ccc12`, for which the growth in test [1] is 93.6%; in test [2], 47.5%; in test [3], 3.24% (active); in test [4] it was 26.7%; in test [5] it was 21.6%; in test [6], 14.7%. Also, the growth in test [7] was 25.9%; in test [8], 28%.

For the molecule `CCOC(=O)c1cc(C(=O)c2ccc(F)cc2F)n2ccccc12`, the growth in test [1] was 76.3%; in test [2], 88.5%; in test [3], 106%; in test [4], 94.5%; in test [5], 94.1%; in test [6], 92.5%. The growth in test [7] was 101%; in test [8], 96.1%.

In the case of `C/C(=N\O)c1ccc(NC(=O)CSc2nnc(-c3ccccc3)n2-c2ccccc2)cc1`, the growth was 79.6% in test [1]; 20.9% in test [2]; 100% in test [3]; 83.1% in test [4]; 104% in test [5]; 28.6% in test [6]. Further, the growth is 91.1% in test [7] and 73.3% in test [8].

Regarding `O=C1/C=C/[C@@H](O)[C@@H]2C[C@@H](O)C[C@H]2/C=C/CCC[C@H](C(F)(F)F)O1`, the growth in test [1] was -57.2% (active); in test [2] it was 15.8%; in test [3], 6.68% (active); in test [4] it was -23.1% (active); in test [5], -64.2% (active); in test [6] it was -30.4% (active). The growth in test [7] was -36.5% (active); in test [8] it was 30%.

In the case of `C=CCNCCN1C(=O)c2ccc3c4c(ccc(c24)C1=O)C(=O)N(CCNCC=C)C3=O`, the growth in test [1] was -51.5% (active); in test [2] it was 21.8%; in test [3], -85.2% (active); in test [4], -50.3% (active); in test [5], -60.1% (active); in test [6], -23% (active). Moreover, the growth in test [7] was -81.2% (active); in test [8], -53.7% (active).

Regarding `CCCCCOC(=O)Nc1nc(=O)n(C2O[C@H](C)[C@@H](O)[C@H]2O)cc1F` (stereo partly specified), the growth was 102% in test [1]; 102% in test [2]; 98.4% in test [3]; 99.1% in test [4]; 99.8% in test [5]; 101% in test [6]. Moreover, the growth is 101% in test [7] and 103% in test [8].

On to `CNC(=O)c1cn2c3c(c(N4CCN(C)CC4)c(F)cc3c1=O)OC[C@@H]2C`, for which the growth in test [1] is 98.9%; in test [2], 104%; in test [3], 104%; in test [4] it was 99.9%; in test [5], 95.8%; in test [6], 104%. In addition, the results for the growth in test [7] and in test [8] were 108% and 100%, respectively.

Turning to `COc1ccc2nc(-c3ccc(Cl)cc3)cc(-c3nnc(SC/C(=N\O)c4ccccc4)n3-c3ccccc3)c2c1`, the growth in test [1] is 63.5%; in test [2], 90.8%; in test [3], 83.1%; in test [4], 90.5%; in test [5], 69.3%; in test [6] it was 67.9%. The growth in test [7] was 115%; in test [8], 69.2%.

On to `CCN1CCN(CCC(=O)Nc2cccc(-n3cc(-c4ccncc4)c(-c4ccc(Cl)c(OC)c4)n3)c2)CC1`, for which the growth in test [1] was 38.8%; in test [2], 39.2%; in test [3], -47% (active); in test [4] it was 10.3%; in test [5], 15.5%; in test [6], 5.22% (active). Besides, the growth was 43.8% in test [7] and 15.7% in test [8].

Regarding `CS(=O)(=O)c1nccc(-c2c(-c3ccc(OCCc4ccccc4)cc3)nc3sccn23)n1`, the growth in test [1] was 91.3%; in test [2], 110%; in test [3], 96%; in test [4], 93.7%; in test [5] it was 66.1%; in test [6], 99.6%. In addition, the growth in test [7] and in test [8] was 106% in each case.

For the molecule `COc1ccc(-c2n[nH]nc2-c2cc(OC)c(OC)c(OC)c2)cc1`, the growth in test [1] was 21.9%; in test [2], 13.6%; in test [3] it was 4.87% (active); in test [4], 19.7%; in test [5], 19.7%; in test [6], 6.27% (active). Further, the growth in test [7] is 14.2%; in test [8], 0.0603% (active).

As for `COc1ccc(C2CC(c3cccs3)=NN2c2ccc(S(N)(=O)=O)cc2)cc1` (stereo unspecified), the growth is 85.1% in test [1]; 99.7% in test [2]; 82% in test [3]; 100% in test [4]; 75% in test [5]; 70.7% in test [6]. In addition, the growth in test [7] is 92.5%; in test [8], 91.5%.

As for `Cc1ccc(C(=O)/C=C/c2ccccc2)s1`, the growth was 141% in test [1]; 99% in test [2]; 98.5% in test [3]; 100% in test [4]; 40% in test [5]; 60.4% in test [6]. Moreover, the figures for the growth in test [7] and in test [8] were 101% and 92.8%, respectively.

As to `NS(=O)(=O)c1ccc(N2N=C(c3ccccc3)CCC2=O)cc1`, the growth was 102% in test [1]; 223% in test [2]; 97.3% in test [3]; 109% in test [4]; 95.4% in test [5]; 86.8% in test [6]. Besides, the growth in test [7] was 97%; in test [8] it was 188%.

With `C[C@@H](C[C@H](CCO)c1ccccc1)c1ccc2ccccc2c1`, the growth in test [1] is -58.3% (active); in test [2] it was -86.1% (active); in test [3], -75.3% (active); in test [4], -26.5% (active); in test [5], -63% (active); in test [6] it was -94.3% (active). Besides, the growth in test [7] was -82.9% (active); in test [8] it was -42.3% (active).

Consider `COc1ccc(C(=O)N2C=Cc3ccccc3C2C#N)cc1` (stereo unspecified), for which the growth in test [1] is 90.8%; in test [2], 103%; in test [3] it was 72.3%; in test [4] it was 99%; in test [5], 96.4%; in test [6], 115%. Besides, the growth in test [7] was 103%; in test [8], 89.6%.

Take `CNC(=O)c1cc(Oc2ccc3c(c2)sc2nc(-c4ccc(N)cc4)cn23)ccn1`: the growth in test [1] is 36.1%; in test [2], 5.56% (active); in test [3] it was 13%; in test [4] it was 34.8%; in test [5], 20.2%; in test [6] it was 6.01% (active). In addition, the values for the growth in test [7] and in test [8] were 20.9% and 20.7%, respectively.

Take `COc1ccc(-c2nn(-c3cccc(Cl)c3)cc2-c2cc(-c3ccccc3)nc(N)n2)cc1`: the growth was 46.5% in test [1]; 73% in test [2]; 57% in test [3]; 45.3% in test [4]; 12.9% in test [5]; 5.52% (active) in test [6]. Besides, the growth in test [7] was 21.9%; in test [8] it was 31.8%.

As to `NC1=NC(c2ccc(Cl)cc2)C2=C(N1)/C(=C/c1ccc(Cl)cc1)CCC2` (stereo unspecified), the growth was 102% in test [1]; 79% in test [2]; -0.458% (active) in test [3]; 18.9% in test [4]; 33.2% in test [5]; -72.1% (active) in test [6]. Moreover, the growth is -31.1% (active) in test [7] and 2.3% (active) in test [8].

On to `CN(C)CCOc1cccc(-c2nc3sccn3c2-c2ccnc(S(C)(=O)=O)n2)c1`, for which the growth in test [1] is 74.7%; in test [2], 104%; in test [3], 96.8%; in test [4], 91.7%; in test [5], 88.3%; in test [6], 92.6%. The growth in test [7] was 106%; in test [8] it was 102%.

As to `Clc1ccc2c(c1)C(N1CCNCC1)=Nc1ccccc1O2`, the growth in test [1] is 35.2%; in test [2] it was 72.9%; in test [3], 28.9%; in test [4], 67%; in test [5], 28.9%; in test [6], 36.2%. In addition, the growth in test [7] is -25.4% (active); in test [8], 51.9%.

On to `CCCCc1oc2ccccc2c1C(=O)c1cc(I)c(OCCN(CC)CC)c(I)c1`, for which the growth in test [1] was 7% (active); in test [2], -50% (active); in test [3], -56.2% (active); in test [4] it was -96.3% (active); in test [5], -67% (active); in test [6], -61.4% (active). Also, the growth is -88.5% (active) in test [7] and -47.6% (active) in test [8].

As for `CCNc1nc(C(F)(F)F)nc2c1sc(=S)n2-c1ccccc1`, the growth in test [1] was 73.9%; in test [2] it was 95.2%; in test [3], 113%; in test [4], 106%; in test [5], 96.4%; in test [6] it was 94.3%. Besides, the values for the growth in test [7] and in test [8] were 115% and 89.2%, respectively.

As for `Cc1ccc(-n2c(C)nn3c(=O)c4c5c(sc4nc23)CN(C)CC5)cc1`, the growth in test [1] is 81.3%; in test [2], 97.6%; in test [3], 102%; in test [4], 104%; in test [5], 92.3%; in test [6], 93.5%. The growth in test [7] was 97.2%; in test [8], 96%.

As for `Fc1ccc2[nH]cc(-c3nc(-c4ccsc4)cs3)c2c1`, the growth in test [1] is 57%; in test [2], 96.9%; in test [3] it was 105%; in test [4], 94.8%; in test [5] it was 65.9%; in test [6], 91.5%. Also, the growth in test [7] is 105%; in test [8], 101%.

In the case of `COc1cc(/C=C2\CCCC3=C2N=C2SC(C)=CN2C3c2cc(OC)c(OC)c(OC)c2)cc(OC)c1OC` (stereo unspecified), the growth in test [1] was 33.1%; in test [2], -14.5% (active); in test [3] it was 1.99% (active); in test [4], -0.154% (active); in test [5], 16%; in test [6], -86.2% (active). Also, the growth in test [7] was -88% (active); in test [8], -80.4% (active).

For the molecule `O=C(Nc1ccc(F)cc1)c1cc2ccccc2cc1O`, the growth in test [1] is 46.3%; in test [2], 72.4%; in test [3], 86.3%; in test [4], 90.9%; in test [5] it was 58.5%; in test [6], 77.9%. The growth is 104% in test [7] and 69.2% in test [8].

On to `CCn1cc(CNc2ccc(C(=O)Nc3ccc4ccccc4c3)cc2)c(C)n1`, for which the growth in test [1] was 6.54% (active); in test [2], 9.81% (active); in test [3], 25.6%; in test [4], 87.6%; in test [5], 49%; in test [6] it was 40.5%. Also, the results for the growth in test [7] and in test [8] were 81.5% and 55.5%, respectively.

For `N#Cc1c(N)nc(-c2cc(F)cc(C(F)(F)F)c2)nc1-c1ccccc1F`, the growth in test [1] was 49%; in test [2] it was 58.9%; in test [3], 85.7%; in test [4], 63.4%; in test [5] it was 73.6%; in test [6] it was 26.2%. Besides, the growth in test [7] is 75.6%; in test [8], 79.7%.

As to `CS(=O)(=O)c1nccc(-c2c(-c3cccc(OCc4ccc(F)cc4)c3)nc3sccn23)n1`, the growth was 71.6% in test [1]; 41.7% in test [2]; 81.3% in test [3]; 48.4% in test [4]; 69.5% in test [5]; 46.4% in test [6]. For the same molecule, the growth in test [7] was -16.3% (active); in test [8], 38.9%.
